Activity calls are given as the source filed them.
Legend:
Albumin (Bos taurus) = Albumin (Bos taurus) (UniProt P02769); assay: bovine serum albumin binders on microarray, profiling panel, artefact control for SMM control protein annotation, biochemical, small-molecule microarray, Alexa647 label, 635/667 nm fluorescence (AID 1118); settings: BSA-A647 binding, fluorescence 635 nm, higher = more signal;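 note: score merges 667 nm emission intensity and signal-to-noise per printed compound spot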
[1] = small-molecule microarray binders of probe aXIP, primary screen, biochemical, NeuroSMM set, 635/667 nm fluorescence (AID 1119); settings: higher = more signal, called active from +8 up or from −8 down;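 note: probe is the protein aXip251-270 applied at 1 µg/mL to compound-printed slides; binding of probe to printed compounds measured as 667 nm fluorescence plus signal to noise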
[2] = small-molecule binders of probe aNOTCH3, primary screen, biochemical, small-molecule microarray, 635/667 nm fluorescence (AID 1120); settings: higher = more signal;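 note: probe is a biotin-tagged antibody raised against NOTCH3 rather than NOTCH3 protein; score merges spot fluorescence near 667 nm with spot signal to noise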
[3] = small-molecule binders of probe aNOTCH2, primary screen, biochemical, small-molecule microarray, 635/667 nm fluorescence (AID 1121); settings: higher = more signal;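 note: score merges feature fluorescence read at 667 nm with its signal to noise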
[4] = target: Carbonic anhydrase 2 (Homo sapiens) (UniProt P00918); assay: CAII small-molecule binders, profiling panel, biochemical, small-molecule microarray, Alexa647-labelled CAII (AID 1122); settings: CAII-A647 binding fluorescence, higher = more signal
[5] = COS7 lysate on small-molecule microarray, probe aHis, 635 nm (AID 1123); settings: COS7 cell lysate, fluorescence, higher = more signal;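 note: z-score combines 667nm fluorescence intensity with signal-to-noise per printed compound spot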
[6] = compound binding in COS7 lysate, probe aLAP1, primary screen, cell lysate, small-molecule microarray (AID 1124); settings: probe aLAP1, fluorescence, higher = more signal;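 note: lysate comes from COS7 cells expressing LAP1 and is applied at 0.3 µg/mL; score merges spot fluorescence near 667 nm with signal-to-noise over triplicate slides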
Sam68 (KHDRBS1) = assay: Sam68 small-molecule binders, primary screen, biochemical, small-molecule microarray, 635 nm fluorescence (AID 1125); settings: small-molecule microarray binding, higher = more signal;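 note: score merges 667 nm channel intensity with signal to noise over triplicate slides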
[7] = tested on: Chordin-like protein 2 (CHRDL2); assay: CHRDL2 small-molecule binders, primary screen, biochemical, small-molecule microarray, 635 nm fluorescence (AID 1126); settings: small-molecule microarray binding, fluorescence 635 nm; higher = more signal;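 note: printed compound slides probed with Chrdl2 protein at 4 µg/mL for 1 h at 4 C; score merges 667 nm emission intensity with signal to noise over three replicate slides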
[8] = target: Concanavalin-A (Canavalia ensiformis) (UniProt P02866); assay: ConA small-molecule binders, primary screen, artefact control for SMM control protein annotation, biochemical, small-molecule microarray, Alexa647 label, 635 nm (AID 1127); settings: ConA-A647 binding fluorescence, higher = more signal;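 note: z combines 667 nm emission intensity with signal-to-noise across three replicate slides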
Chain of Concanavalin-A (Canavalia ensiformis) (P02866 whole entry, looked up): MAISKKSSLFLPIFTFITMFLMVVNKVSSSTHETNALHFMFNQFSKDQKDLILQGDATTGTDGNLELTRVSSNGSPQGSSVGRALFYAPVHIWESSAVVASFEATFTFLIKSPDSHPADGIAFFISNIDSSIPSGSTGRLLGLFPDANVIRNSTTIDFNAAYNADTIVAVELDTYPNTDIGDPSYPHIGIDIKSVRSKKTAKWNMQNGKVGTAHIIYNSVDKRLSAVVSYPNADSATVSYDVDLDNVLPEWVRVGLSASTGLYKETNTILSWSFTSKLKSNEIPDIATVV

Chain of Albumin (Bos taurus) (P02769 whole entry, looked up): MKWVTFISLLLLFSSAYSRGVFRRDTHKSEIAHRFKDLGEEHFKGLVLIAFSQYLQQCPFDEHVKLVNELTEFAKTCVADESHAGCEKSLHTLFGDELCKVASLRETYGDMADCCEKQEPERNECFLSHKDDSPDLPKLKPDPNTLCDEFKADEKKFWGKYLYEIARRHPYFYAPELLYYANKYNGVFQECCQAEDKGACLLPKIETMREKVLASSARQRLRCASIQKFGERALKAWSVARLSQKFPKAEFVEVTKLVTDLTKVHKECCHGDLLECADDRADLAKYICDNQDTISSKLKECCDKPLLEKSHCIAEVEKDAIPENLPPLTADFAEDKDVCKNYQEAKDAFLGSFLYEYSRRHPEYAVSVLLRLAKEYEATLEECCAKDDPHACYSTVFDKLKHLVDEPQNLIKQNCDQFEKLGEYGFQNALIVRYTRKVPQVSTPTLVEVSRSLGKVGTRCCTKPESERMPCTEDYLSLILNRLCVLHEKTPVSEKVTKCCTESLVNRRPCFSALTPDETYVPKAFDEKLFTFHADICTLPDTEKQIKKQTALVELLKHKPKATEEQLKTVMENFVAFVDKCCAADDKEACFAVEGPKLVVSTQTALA

SMILES	composite z-score (Albumin (Bos taurus))	composite Z-score [1]	composite z-score [2]	composite z-score [3]	composite z-score [4]	composite z-score [5]	composite z-score [6]	composite z-score (Sam68 (KHDRBS1))	composite z-score [7]	composite z-score [8]
COc1ccc([Si](C)(C)[C@@H]2[C@@H](CC(=O)N3Cc4ccccc4C[C@H]3CO)O[C@]3(C(=O)N(Cc4ccc(N5CCC5=O)cc4)c4ccccc43)[C@H]2C)cc1	0.502	-0.0662 (inactive)	-0.0362	-0.234	0.337	1.14	0.421	1.24	1.19	1.08
C=C(CCCC)C(=O)CC[C@@H](OC(=O)c1cccnc1)c1ccc(OCCO)cc1	-0.409	0.97 (inactive)	-0.0144	-0.0357	0.718	0.719	0.488	0.947	0.894	0.239
O=C1[C@@]23C=C(Br)[C@H](C[C@@H]2COC3)[C@@]12CO2	-0.512	0.395 (inactive)	0.147	-0.153	-0.0903	0.301	-0.0796	0.206	0.532	0.459
CN1C(=O)C2C=CC(C(O)c3cc(C(F)(F)F)cc(C(F)(F)F)c3)N(Nc3ccccc3)C2C1=O (stereo not given)	0.969	0.309 (inactive)	-0.149	-0.147	0.831	2.96	-0.23	0.891	-0.616	-0.0932
C=C[C@H](C)[C@H](OC(=O)Nc1ccc(OC)cc1)c1ccc(OCCO)cc1	-0.381	0.838 (inactive)	-0.279	-0.209	0.464	0.718	0.434	-0.321	-1.18	-1.35
COC(=O)[C@@]1(Cc2ccc(F)cc2)[C@H]2c3cc(C(=O)N4CCCC4)n(CC4CC4)c3C[C@H]2CN1C(=O)c1ccccc1	0.87	1.5 (inactive)	1.07	0.416	0.765	2.99	0.888	1.3	-0.621	0.553
Cc1ccc(S[C@]2(C(=O)NCc3ccccc3)CC(=O)N(Cc3cc(C(F)(F)F)cc(C(F)(F)F)c3)[C@@H]2c2ccc(CO)cc2I)cc1	-0.618	-0.244 (inactive)	-0.338	-0.161	0.699	0.67	0.0779	-0.191	-1.77	-1.54
O=C1N(CCS(=O)(=O)c2ccccc2)Cc2ccccc2[C@@H]2OC(c3ccc(OCCCO)cc3)=N[C@]12CCS(=O)(=O)c1ccccc1	0.0789	0.02 (inactive)	0.128	0.123	0.628	2.98	0.638	1.31	1.15	1.11
COCCCNC(=O)[C@@]1(c2ccc([N+](=O)[O-])cc2)CC(=O)N(CC23CC4CC(CC(C4)C2)C3)[C@@H]1c1ccc(CO)cc1I	0.0824	0.197 (inactive)	-0.0751	-0.0561	0.126	1.61	0.159	0.745	-0.348	0.905
Cc1cccc([C@H]2C[C@H]3C(Br)=C[C@@H]2C(=O)[C@]32CO2)c1	-0.904	0.289 (inactive)	-0.125	-0.16	-0.255	-0.498	-0.552	-0.721	0.563	-0.051
CCOC(=O)C1=C[C@@H](C(C)(C)C)N(S(=O)(=O)c2ccc(C)cc2)[C@H]1c1ccc(C)cc1	0.804	0.403 (inactive)	0.305	0.0554	0.263	2.49	0.512	1.29	0.205	1.18
COCCOC(=O)N1C(=O)[C@@]2(c3cc(C#CCCO)ccc31)[C@H](C(=O)N1CCCCCCC1)[C@H]1C(=O)O[C@H](c3ccccc3)[C@H](c3ccccc3)N1[C@@H]2c1ccccc1OCCO	0.951	3.51 (inactive)	1.46	0.662	0.599	2.89	0.359	1.32	1.14	1.09
COc1ccc(CCNC(=O)[C@@]2(Cc3ccccc3I)c3ccccc3C(=O)N(Cc3ccccc3Cl)[C@H]2c2ccc(CO)cc2)cc1	-0.41	1.24 (inactive)	0.385	0.111	0.731	1.34	0.529	0.576	-0.311	0.555
COC(=O)[C@@]1(Cc2ccc(F)cc2)[C@H]2c3cc(C(=O)N4CCCC4)n(C)c3C[C@H]2CN1C(=O)c1ccccc1	0.942	0.929 (inactive)	0.49	0.295	0.76	3.32	1.01	1.31	-1.04	0.683
CN1C(=O)C2C=CC(C(O)c3cc(C(F)(F)F)cc(C(F)(F)F)c3)N(NC(=O)OC(C)(C)C)C2C1=O (stereo not given)	1.04	0.622 (inactive)	0.465	0.0753	0.604	2.87	0.403	1.3	-1.08	1.17
COc1cc2c(cc1OC)CN(C(=O)[C@@H]1[C@H]3C(=O)O[C@H](c4ccccc4)[C@H](c4ccccc4)N3[C@H](c3ccc(O)cc3)[C@@]13C(=O)Nc1ccc(C#CCCO)cc13)CC2	0.571	0.37 (inactive)	-0.0699	-0.113	0.606	1.08	0.78	1.13	0.481	0.754
NCCCCCNC(=O)[C@H]1C[C@H]2C(=O)N[C@@H](Cc3ccccc3)C(=O)N2[C@H]1c1ccc(O)cc1	0.819	0.491 (inactive)	0.248	0.197	0.487	1.23	1.23	1.28	0.518	1.08
[N-]=[N+]=NCc1ccccc1[C@@H]1OC(c2ccc(OCCCO)cc2)=N[C@]1(Cc1ccccc1)C(=O)NCCN1CCOCC1	0.501	-0.016 (inactive)	0.369	0.128	0.676	1.98	0.994	1.18	0.325	1.12
CN1C=C(C(=O)OCCS(C)(=O)=O)C(C(=O)OCCS(C)(=O)=O)=CC(c2ccc(CO)cc2)=CC1c1cccs1 (stereo not given)	0.232	0.142 (inactive)	0.0026	-0.0936	0.812	0.848	0.279	0.645	0.318	0.64
COCCOC(=O)N1C(=O)[C@@]2(c3ccccc31)[C@H](c1ccc(OCCO)cc1)N1[C@H](c3ccccc3)[C@H](c3ccccc3)OC(=O)[C@H]1[C@@H]2C(=O)N1CCCCCCC1	0.915	7.84 (inactive)	2.31	1.18	1.08	5.33	1.22	1.35	1.7	1.24
CC(C)[C@H]1NC(=O)[C@@]23C(=O)N[C@@H](Cc4ccccc4)C2[C@H](C)[C@@]2(C)O[C@H]2C3/C=C/C/C=C\CNC(=O)[C@H](Cc2ccccc2)NC1=O (stereo not given in full)	0.347	0.167 (inactive)	0.204	-0.19	0.318	0.836	0.582	1.29	0.908	0.273
COC(=O)C1=CC(CCCO)=CC(c2ccc(CN3CCCC3)cc2)N(Cc2cc3c(cc2Br)OCO3)C=C1C(=O)OC (stereo not given)	1.04	0.339 (inactive)	0.477	0.135	0.705	1.76	0.672	1.3	-0.384	0.701
COCC(=C=CC[C@@H](O)c1cccc(OCCO)c1)CCO	0.682	0.0124 (inactive)	-0.0293	0.011	0.708	0.562	1.41	0.381	-0.325	0.856
COCCOC(=O)N1C(=O)[C@@]2(c3cc(C#CCCO)ccc31)[C@H](C(N)=O)[C@H]1C(=O)O[C@H](c3ccccc3)[C@H](c3ccccc3)N1[C@@H]2c1ccc(OCCO)cc1	0.489	0.206 (inactive)	0.12	0.0248	0.354	2.21	0.667	1.29	0.618	1.15
O=C1C2C=CC(C(O)c3ccc(I)cc3)N(Nc3ccccc3)C2C(=O)N1c1ccccc1 (stereo not given)	0.778	0.284 (inactive)	0.273	0.11	0.738	2.87	0.635	1.34	-0.409	1.16
C=CCNC(=O)[C@@H]1[C@H]2C(=O)O[C@H](c3ccccc3)[C@H](c3ccccc3)N2[C@H](c2ccc(O)cc2)[C@@]12C(=O)Nc1ccc(C#CCC(C(=O)OC)C(=O)OC)cc12	0.0825	-0.136 (inactive)	-0.0647	-0.0907	0.336	1.52	0.123	1.33	0.231	0.933
C=CCC(OC(C)=O)[C@@H]1[C@@H](N(Cc2cccc3ccccc23)C(=O)Cc2ccc(F)cc2)c2cc(OCCCO)ccc2N1C(=O)c1ccc(-c2ccccc2)cc1 (stereo not given in full)	0.621	-0.248 (inactive)	0.0847	0.054	-0.119	0.644	0.505	-0.738	-0.335	-1.6

From PubChem BioAssay
